PubChem BioAssay AID1347426 (Functional Genomics Laboratory (NCATS/FGL), 2020)
Hit rate of the full screen: of about 31,000 sequences, about 1,400 (4.5%) were called active. The sample as a whole holds a higher share of actives than the screen did. Unmarked numbers belong to inactive results.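 How the source made its calls: active means median seed-adjusted z-score above 1 or below -1; inactive means the rest.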

Experiment: Novel Modifiers of Survival Motor Neuron (SMN) Protein: Gene Identification via Genome-wide siRNA Screen;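 further: luminescence tracks full-length SMN protein made from the SMN2 reporter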
Conditions: HEK293T SMN2-luciferase reporter, siRNA knockdown, 72 h; actives lie on both sides
In short: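 Luciferase signal, proportional to full-length SMN made from an SMN2 cDNA reporter in stable HEK293T cells, was read 72 h after siRNA reverse transfection. Values were expressed as MAD scores after non-targeting-control normalization and log10 conversion; seed analysis flagged off-targets.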

Sequence | median seed-adjusted z-score
CAGUCGAACCUUUCCCAGATT against MSRA | -0.0316
AGAGAUACUUCUUAAAUCATT against YAP1 | -0.247
CAAUGUGGUGUAUAAUACATT against VNN2 | -0.583
CUCUGAACCAAAUCGUUUATT against DPP8 | -0.0209
AGCAAAGUGUUCUACCUGATT against YWHAG | 1.98 (active)
AGAGCGAGCCUUUGCUGAUTT against DAD1 | -0.45
GGAACAACGGUGGAGAUUUTT against ITGB5 | -0.00882
AAACACCGCUGUUCCGUAATT against MED8 | -1.61 (active)
GGAUUACUCUUUUGGUGCATT against IRF5 | -0.146
GGUUCCGAAUCUAUUCCAATT against PLTP | 1.09 (active)
GUGACGGCUUUAGACCUGATT against PRTFDC1 | 0.493
GGACAAGGGAUUAAUAGUATT against ARID1A | -1.14 (active)
GCGGAAAAGCUGUAUCUAUTT against POLR3E | -0.55
GCUCUAAGGUUACGGAAGATT against MCOLN2 | -0.0234
GCAUCGACCUGAUUCACAATT against AP3B2 | -2.45 (active)
GGUUGUAACUGCAAGAUCATT against TIMP3 | -1.05 (active)
GGAGAUAGAACCUUCCAGATT against HLA-B | -0.355
GCAUGCUCAUGGGUUACAATT against ZNF451 | 0
CAACGGUAAUUAUCAGUCATT against FABP7 | 0.562
GGGUUCACCUCAGAGAGCATT against DPF3 | 0.242
CCAAAGAACUUAAGGAUUUTT against NEURL2 | 1.39 (active)
GGAGACCUGCGAUUACUUUTT against BARX2 | -0.206
GCAUCUGCUGUAUCGAUGATT against MCM4 | 0.0057
GCUGCUACUUUGAAGUCCATT against FGG | -0.043
GGCUUAACAUUGAACGAAUTT against CRY2 | 0.0209
GGAGUUUGUUUGCAAGUAUTT against RREB1 | -0.414
CAGCAGUACCGACAGAAGATT against ATAD3B | -0.624
GCGACUUUCUUGGUUUGCATT against SNX2 | -0.569
GAUCCUAAAUCAUGACUUATT against COX6B1 | -0.706
GUAUAUCAGUUCCAGUUUATT against RANBP3 | -0.211
